From PubChem BioAssay (NCI) come the findings set out here.

Test systems include DU-145 prostate; K-562 leukemia; MALME-3M melanoma; MDA-MB-231 breast; RXF 393 renal; SF-268 CNS; SF-295 CNS; SF-539 CNS; UACC-257 melanoma; M14 melanoma; HCT-15 colon; HT29 colon; SNB-75 CNS; SNB-19 CNS; U251 CNS; PC-3 prostate; SK-MEL-5 melanoma; UACC-62 melanoma; LOX IMVI melanoma; SK-MEL-28 melanoma.
Common to all, as to assay: NCI-60 one-dose screen, 48 h (100 = growth as untreated, 0 = no growth, -100 = all killed)
Holding throughout (settings): 10 µM unless noted

Each structure is given as a SMILES string. This is part of a sample that, as a whole, favours compounds with a hit. Of some 83,000 tested, about 20% had one in any assay.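 Values shown are percent growth following 48 h exposure of cells in 96-well plates to a single concentration of compound; below 10 was considered active.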 Unmarked numbers belong to inactive results. Calls of active or inactive are those of the source.

For `Clc1ccc(CNc2c3ccccc3nc3ccccc23)cc1`, the growth is 54.8% with DU-145 prostate; 4.34% (active) in the test on K-562 leukemia; 39.6% in the test with MALME-3M melanoma; 54.8% in the test with MDA-MB-231 breast; 29.7% with RXF 393 renal; 67.9% in the test with SF-268 CNS. The growth in the test with SF-295 CNS was 59.6%; in the test on SF-539 CNS it was 30.3%; in the test with UACC-257 melanoma it was 76.1%; with M14 melanoma, 53.3%; in the test with HCT-15 colon, 23.3%; with HT29 colon, 15%. The growth was 68.4% with SNB-75 CNS; 43.1% in the test on SNB-19 CNS; 46.2% in the test with U251 CNS; 38.7% in the test with PC-3 prostate; 61.2% with SK-MEL-5 melanoma; 70.7% in the test with UACC-62 melanoma. The growth was 23% in the test on LOX IMVI melanoma and 80.3% in the test with SK-MEL-28 melanoma.

For the compound `Cc1ccc(C2=Nc3c(N)ncnc3NC(c3ccc4c(c3)OCO4)C2)cc1` (stereo not given), the growth is 98% in the test on DU-145 prostate; 14.8% in the test with K-562 leukemia; 51.8% in the test on MALME-3M melanoma; 61.3% with MDA-MB-231 breast; 59.4% in the test on RXF 393 renal; 72.9% in the test with SF-268 CNS. For the same compound, the growth in the test with SF-295 CNS is 40.8%; with SF-539 CNS, 67.7%; in the test on UACC-257 melanoma, 96.2%; in the test on M14 melanoma, 39%; with HCT-15 colon, 34.6%; in the test on HT29 colon, 14.1%. Moreover, the growth in the test with SNB-75 CNS was 53.5%; in the test with SNB-19 CNS, 73.2%; in the test on U251 CNS it was 46.9%; in the test on PC-3 prostate, 62.5%; with SK-MEL-5 melanoma, 33.3%; with UACC-62 melanoma it was 48.5%. Moreover, the growth is 59.3% in the test on LOX IMVI melanoma and 58% with SK-MEL-28 melanoma.

Regarding `O=C1NCCC12CCN(c1c(Cl)cncc1-c1ccc(O)cc1)CC2`, the growth in the test on DU-145 prostate is 108%; in the test with K-562 leukemia it was 97.9%; in the test with MALME-3M melanoma, 117%; with MDA-MB-231 breast, 102%; with RXF 393 renal it was 87.9%; with SF-268 CNS, 82.5%. Further, the growth in the test with SF-295 CNS is 101%; in the test with SF-539 CNS, 83.7%; with UACC-257 melanoma, 86.7%; in the test on M14 melanoma, 114%; with HCT-15 colon, 105%; in the test on HT29 colon, 94.2%. Also, the growth with SNB-75 CNS was 112%; in the test on SNB-19 CNS, 98.9%; in the test on U251 CNS, 94.9%; with PC-3 prostate, 98.8%; with SK-MEL-5 melanoma, 94.4%; with UACC-62 melanoma, 90.2%. The growth in the test on LOX IMVI melanoma is 87.7%; in the test on SK-MEL-28 melanoma, 103%.

As to `COc1ccc(C/C(C)=C(/c2ccc(OCCN3CCCCC3)cc2)c2ccc(OC(=O)NCc3ccccc3)cc2)cc1`, the growth in the test with DU-145 prostate is -97.2% (active); with K-562 leukemia it was -56.3% (active); in the test with MALME-3M melanoma it was -87.3% (active); with MDA-MB-231 breast, -86.9% (active); in the test with RXF 393 renal, -91.4% (active); in the test on SF-268 CNS, -76.6% (active). Moreover, the growth in the test on SF-295 CNS was -94.8% (active); in the test on SF-539 CNS, -92.5% (active); in the test on UACC-257 melanoma it was -83.2% (active); with M14 melanoma, -92.3% (active); in the test with HCT-15 colon, -85.4% (active); in the test on HT29 colon, -87.8% (active). Also, the growth in the test with SNB-75 CNS is -88.9% (active); with SNB-19 CNS, -90.6% (active); with U251 CNS, -97.5% (active); with PC-3 prostate it was -95.9% (active); in the test with SK-MEL-5 melanoma, -100% (active); in the test with UACC-62 melanoma, -92.9% (active). Further, the growth is -93% (active) in the test with LOX IMVI melanoma and -85.8% (active) in the test on SK-MEL-28 melanoma.

As to `CC1=C(C(=O)OC(C)C)C(c2ccc3c(c2)OCO3)NC(=S)N1` (stereo not given), the growth with DU-145 prostate is 109%; in the test with K-562 leukemia it was 107%; in the test with MALME-3M melanoma, 95.9%; in the test on MDA-MB-231 breast, 101%; with RXF 393 renal, 106%; with SF-268 CNS it was 103%. The growth in the test with SF-295 CNS was 95.8%; in the test with SF-539 CNS it was 98.9%; with UACC-257 melanoma, 100%; with M14 melanoma, 99%; in the test on HCT-15 colon, 100%; in the test with HT29 colon, 103%. The growth was 95.2% in the test on SNB-75 CNS; 95.4% in the test on SNB-19 CNS; 102% with U251 CNS; 86% in the test with PC-3 prostate; 98.5% in the test with SK-MEL-5 melanoma; 85.2% with UACC-62 melanoma. Moreover, the growth is 97.3% in the test with LOX IMVI melanoma and 106% in the test with SK-MEL-28 melanoma.

As for `CC1(C)c2[nH]c3ccccc3c2C[C@]2(C)[C@H]3CC=C4[C@@H]5C[C@@](C)(C(N)=O)CC[C@]5(C)CC[C@@]4(C)[C@]3(C)CC[C@@H]12`, the growth was 74% with DU-145 prostate; 29.9% in the test with K-562 leukemia; 68% in the test on MALME-3M melanoma; 65.8% in the test with MDA-MB-231 breast; 77.4% in the test with RXF 393 renal; 73.2% in the test with SF-268 CNS. Besides, the growth in the test with SF-295 CNS is 53.6%; with SF-539 CNS, 80.9%; in the test on UACC-257 melanoma, 52.5%; in the test on M14 melanoma, 54.6%; in the test on HCT-15 colon it was 50.9%; with HT29 colon it was 62.7%. Moreover, the growth in the test on SNB-75 CNS was 101%; in the test with SNB-19 CNS, 62.2%; in the test with U251 CNS it was 69.2%; in the test with PC-3 prostate, 50.6%; with SK-MEL-5 melanoma, 19.8%; in the test on UACC-62 melanoma it was 59.2%. For the same compound, the growth with LOX IMVI melanoma was 56.8%; in the test on SK-MEL-28 melanoma, 77.4%.

As to `O=C(NCCCCNC(=O)OCc1ccc2c(Cl)cc(Cl)c(O)c2n1)OCc1ccc2c(Cl)cc(Cl)c(O)c2n1`, the growth with DU-145 prostate is 1.77% (active); with K-562 leukemia it was 11.6%; with MALME-3M melanoma it was 43%; with MDA-MB-231 breast, 25.1%; in the test on RXF 393 renal, 27%; in the test on SF-268 CNS it was 31.3%. Further, the growth in the test with SF-295 CNS is 22.8%; in the test on SF-539 CNS it was -13.7% (active); in the test with UACC-257 melanoma, 23.8%; in the test with M14 melanoma, 12.4%; with HCT-15 colon, 13%; in the test on HT29 colon, 103%. Also, the growth was 24.6% in the test on SNB-75 CNS; 62.7% in the test with SNB-19 CNS; 9.05% (active) in the test on U251 CNS; 18.8% in the test on PC-3 prostate; -46.4% (active) in the test with SK-MEL-5 melanoma; 36.7% in the test with UACC-62 melanoma. Further, the growth in the test with LOX IMVI melanoma was 14.4%; in the test with SK-MEL-28 melanoma it was 50.6%.

Consider `COc1ccc(C(=O)Nc2ncc(Cc3ccc(F)cc3)s2)cc1`, for which the growth in the test with DU-145 prostate was 16.2%; in the test with K-562 leukemia, 8.46% (active); in the test on MALME-3M melanoma, 60.2%; in the test with MDA-MB-231 breast, 29.6%; in the test on RXF 393 renal, 7.03% (active); in the test with SF-268 CNS, 50.6%. Moreover, the growth is 9.8% (active) in the test with SF-295 CNS; -9.59% (active) with SF-539 CNS; 56% with UACC-257 melanoma; 16.4% in the test with M14 melanoma; 11.5% with HCT-15 colon; 9.92% (active) in the test with HT29 colon. Moreover, the growth is 23.9% with SNB-75 CNS; 31.2% with SNB-19 CNS; 28.6% in the test with U251 CNS; 27.6% in the test with PC-3 prostate; -4.84% (active) in the test on SK-MEL-5 melanoma; 30.1% with UACC-62 melanoma. Moreover, the values for the growth in the test on LOX IMVI melanoma and in the test with SK-MEL-28 melanoma were 20% and 48.7%, respectively.
